Measured values taken from PubChem BioAssay (NCATS).
Records with an inconclusive call do not appear. Calls of active or inactive are those of the source. Unless noted, calls follow the shape of the dose curve; as a rule, active = well fitted curve in the direction sought with a large enough effect; inconclusive = small, poorly fitted or top-dose-only effect, or another doubt; inactive = no such curve, though single readings can be large; an effect the other way counts as inactive or inconclusive.

Legend:
[1] = Cell Viability - BJ (AID 421; calls by dose curve;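 also: potency is read from the fitted curve at half-maximal effect; cells exposed to compound for 40 hours at 37 °C before readout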); settings: BJ fibroblast viability, qHTS
Summary of the method: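 Luminescent ATP signal (CellTiter-Glo, 20 min at room temperature) served as the read-out of viable BJ cells after 40 hours of compound treatment. Responses were scaled between DMSO and 100 uM tamoxifen, and AC50 values were obtained by Hill modeling.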

[2] = Cell Viability - Jurkat (AID 426;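 active = dose-dependent loss of cell ATP signal giving a full or clear fitted curve, ranked by lower potency value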;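 also: potency is read from the fitted curve at half-maximal effect; cells exposed to compound for 40 hours at 37 °C before ATP read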); settings: qHTS
Summary of the method: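 Cytotoxicity was scored as loss of cellular ATP, measured by luciferase-based luminescence, in Jurkat clone E6-1 cells after 40 h compound treatment; tamoxifen and doxorubicin served as positive controls.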

[3] = Cell Viability - Hek293 (AID 427;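 active = compounds whose dose-response curve shows a full or clear partial loss of cell viability, called from curve shape rather than a numeric limit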;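 also: potency is read from the fitted curve at half-maximal effect; cells exposed to compound for 40 hours at 37 °C before reading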); settings: qHTS
Summary of the method: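 Luminescent ATP read-out (CellTiter-Glo, 20 min RT) after 40 hr compound exposure at 37 °C in complete medium. Signal normalized to DMSO (basal) and 100 uM tamoxifen (100% inhibition); concentration-response fitted with the standard Hill equation to give AC50.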

[4] = Cell Viability - HepG2 (AID 433; calls by dose curve;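 also: potency is read from the fitted curve at half-maximal effect; potency for ATP loss meaning cytotoxicity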); settings: qHTS
Summary of the method: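 Read-out is luciferase-based quantitation of cellular ATP as a measure of viable HepG2 cells after 40 h treatment at 37 °C. Signal decrease is scaled between DMSO-only and 100 uM tamoxifen controls, with AC50 fitted by the Hill equation.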

[5] = Cell Viability - MRC5 (AID 434; calls by dose curve;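 also: potency is read from the fitted curve at half-maximal effect; cells exposed to compound for 40 hours at 37 °C; potency reflects cytotoxicity seen as loss of intracellular ATP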); settings: MRC5 lung fibroblast viability, qHTS
Summary of the method: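 AC50 values come from Hill-equation fits of intracellular ATP loss, measured by CellTiter-Glo luminescence. Normal lung fibroblasts (MRC5) had 40 hr compound treatment at 37 C, normalized between DMSO and 100 uM tamoxifen.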

[6] = Cell Viability - SK-N-SH (AID 435; calls by dose curve;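 also: potency is read from the fitted curve at half-maximal effect; compound exposure lasted 40 h at 37 °C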); settings: SK-N-SH neuroblastoma cell viability qHTS
Summary of the method: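 Luminescent ATP signal served as the viability read-out after 40 hours of compound treatment of human neuroblastoma SK-N-SH cells. Concentration-response data, scaled between DMSO and 100 uM tamoxifen, gave AC50 values by standard Hill modeling.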

[7] = target: Mitogen-activated protein kinase 10 (Mus musculus) (UniProt Q61831); assay: JNK3 AlphaScreen Assay (AID 530; active = well fitted curve in either direction with a large enough effect, not every such curve was filed as active;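 also: kinase came from lysate of stimulated human HepG2 cells; signal reports phosphorylation of biotinylated GST-cJun 1-79 at Ser73 with 10 µM ATP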); settings: JNK3 lysate, c-Jun phosphorylation; series mostly up to 11.4 µM
Summary of the method: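 Kinase buffer: 20 mM Tris-HCl pH 7.6, 10 mM MgCl2, 1 mM DTT, 0.1 mM Na3VO4, 0.01% Tween-20; ATP 10 uM. Substrate biotin-GST-cJun(1-79), enzyme from activated HepG2 lysates. Detection by Ser73 phospho-antibody AlphaScreen.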

[8] = Cell Viability - HUV-EC-C (AID 542); settings: HUV-EC-C endothelial cell viability, qHTS; series mostly up to 92.2 µM; also: nearly all actives have a fitted effect of over 35% in size
Summary of the method: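 Concentration-dependent ATP loss in HUV-EC-C cells is the measure. Exposure lasts 40 hr at 37 °C; luminescence follows CellTiter-Glo addition, and Hill fits give AC50.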

[9] = Cell Viability - H-4-II-E (AID 543); settings: H-4-II-E rat hepatoma viability; series mostly up to 92.2 µM; also: nearly all actives have a fitted effect of over 35% in size
Summary of the method: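 AC50 from Hill-modelled qHTS concentration-response curves. H-4-II-E rat hepatoma cells in complete medium, 40 hr exposure at 37 °C, viability by CellTiter-Glo ATP luminescence.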

[10] = Cell Viability - SH-SY5Y (AID 544); settings: SH-SY5Y neuroblastoma cell viability; viability change, negative = cytotoxic: at 92.2 µM (top of the series); also: nearly all actives have a fitted effect of over 55% in size
Summary of the method: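 Quantitative HTS in SH-SY5Y neuroblastoma cells, 40 hr treatment at 37 °C, ATP content by luciferase luminescence; AC50 from Hill fits.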

[11] = Cell Viability - Renal Proximal Tubule (AID 545); settings: renal proximal tubule cells viability, primary cells of rat origin; activity change, negative = cytotoxicity: at 91.7 µM (top of the series); also: nearly all actives have a fitted effect of over 40% in size
Summary of the method: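 Luminescent ATP signal (CellTiter-Glo) served as the viability read-out after 40 hr compound exposure of freshly isolated rat proximal tubule cells at 37 °C. Concentration-dependent ATP loss was fitted with the Hill equation to give AC50.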

[12] = Cell Viability - Mesenchymal (AID 546); settings: mesenchymal cells viability, qHTS; activity change, negative = cytotoxicity: at 91.7 µM (top of the series);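 also: cells exposed to compound for 40 hours before reading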
Summary of the method: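 CellTiter-Glo luminescence (intracellular ATP, 20 min room temperature) after 40 hr compound exposure at 37 °C of 1000 glomerulus-derived human kidney mesenchymal cells/well; AC50 values obtained by fitting qHTS concentration-response data to the Hill equation.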

[13] = Cellular Toxicity (caspase-3) HepG2 (AID 654); settings: HepG2 caspase-3 activation, luminescence; series mostly up to 92.2 µM;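 also: cells exposed to compound for 16 hours before reading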
Summary of the method: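 Concentration-response AC50 values reflect caspase-3/7 induction in HepG2 cells after 16 hours of compound exposure, quantified by luminescence from liberated aminoluciferin and referenced to 100 uM tamoxifen as full stimulation.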

[14] = Cellular Toxicity (caspase-3) HUV-EC-C (AID 656); settings: HUV-EC-C cells, caspase-3 activation (apoptosis); series mostly up to 92.2 µM
Summary of the method: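 qHTS; HUV-EC-C, 1000 cells/well; 5 hr settle, 16 hr cmpd, 37°C; Caspase-Glo 3/7, 20 min RT; luminescence. Norm: DMSO = 0%, tamoxifen 100 uM = 100%. Hill-fit AC50.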

[15] = Cellular Toxicity (caspase-3) SHSY5Y (AID 657); settings: SH-SY5Y caspase-3 activation; series mostly up to 91.7 µM
Summary of the method: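 qHTS, SH-SY5Y, 1500 cells/well, 5 h pre-incubation 37 °C; compound 16 h 37 °C; Caspase-Glo 3/7 1 h RT; luminescence. Norm.: DMSO = 0, 10 uM staurosporine = 100%. Hill fit → AC50.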

[16] = Cellular Toxicity (caspase-3) MRC-5 (AID 659); settings: MRC-5 cells, luminescence, normalized: DMSO 0%, 10 µM staurosporine 100%; series mostly up to 91.7 µM
Summary of the method: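 Luminescent Caspase-Glo 3/7 read-out (1 h, room temperature) after a 16 h, 37 °C compound exposure of MRC-5 lung fibroblasts at 1500 cells/well. Concentration-response AC50 from Hill equation; 0% DMSO, 100% 10 uM staurosporine.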

[17] = Cellular Toxicity (caspase-3) Mesangial (AID 660); settings: mesangial cells, normalized: DMSO 0%, 100 µM tamoxifen 100%; series mostly up to 91.7 µM;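 also: combined caspase 3 and 7 activity read by Caspase-Glo luminescence; cells exposed to compound for 16 h before the caspase read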
Summary of the method: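 AC50 values come from Hill-equation fits of caspase 3/7 activation, measured as Caspase-Glo luminescence in human glomerular mesangial cells exposed to compound for 16 h at 37 °C; 100% set by 100 uM tamoxifen.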

[18] = Cellular Toxicity (caspase-3) SK-N-SH (AID 661); settings: SK-N-SH caspase-3 activation, qHTS, DMSO as zero, staurosporine as full; series mostly up to 91.7 µM
Summary of the method: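 Apoptosis readout in SK-N-SH neuroblastoma: Caspase-Glo 3/7 luminescence following 16 hr treatment in complete culture medium. Normalization used DMSO and 10 uM staurosporine controls.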

[19] = Cellular Toxicity (caspase-3) H-4-II-E (AID 663); settings: H-4-II-E rat hepatoma; Potency: caspase-3 activation; series mostly up to 92.2 µM;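 also: cells exposed to compound for 16 hr before readout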
Summary of the method: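 Caspase 3/7 activation measured by luminescent aminoluciferin substrate cleavage after 16 hr compound treatment of H-4-II-E cells in complete medium. Increase normalized between DMSO (basal) and 100 uM tamoxifen (100%); Hill-equation AC50 from concentration-response.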

[20] = Cellular Toxicity (caspase-3) N2a (AID 665); settings: N2a cells, luminescence, normalized: DMSO 0%, 10 µM staurosporine 100%; series mostly up to 92.2 µM;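 also: compound exposure lasted 16 h at 37 °C before readout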
Summary of the method: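 Concentration-response qHTS: compound-induced caspase-3/7 luminescence in N2a cells (16 h, 37 °C), relative to DMSO and 10 uM staurosporine controls; AC50 obtained using the standard Hill equation.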

[21] = Cellular Toxicity (caspase-3) NIH 3T3 (AID 666); settings: NIH 3T3 caspase-3 activation, apoptosis/toxicity, 0% DMSO, 100% is 100 µM tamoxifen; series mostly up to 92.2 µM
Summary of the method: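 Activity: caspase-3/7 induction, NIH 3T3 cells, 16 hr treatment at 37°C, luminescent Caspase-Glo detection; AC50 via Hill equation.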

Measured: Potency

CCOC(=O)C1OC1c1ccccc1 (stereo unspecified)
inactive: [1] > 92 µM | [2] > 92 µM | [3] > 92 µM | [4] > 92 µM | [5] > 92 µM | [6] > 92 µM | [7] | [8] | [9] | [10] | [11] | [12] | [13] | [14] | [15] | [16] | [17] | [18] | [19] | [20] | [21]
